# Rows were chosen to be rich in hits. Some 2.8% of all compounds tested hit in one or more screens of this group.
# HSP90 inh = blocks HSP90-mediated luciferase refolding in reticulocyte lysate | Rabbit reticulocyte lysate, luciferase refolding luminescence, 3 h | inhibition, % at 5.6 µM | 290,000 compounds, 0.91% hits | AID 1789;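 active = inhibition above the screen-wide mean plus 3 SD, computed separately per campaign, cut at about 16% in these data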;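 also: inhibitors lower the luminescence because luciferase stays unfolded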
# SENP8 block-1 = blocks human SENP8 cleavage of Nedd8 substrate; 360,000 compounds, 0.64% hits; inhibition, % at 20 µM; AID 602440; Q96LD8; recombinant SENP8, Nedd8 substrate fluorescence; in the data active = inhibition mostly above about 40%, no sharp cut-off; inactive = mostly below about 27%
# Target sequence (Q96LD8 whole entry, looked up): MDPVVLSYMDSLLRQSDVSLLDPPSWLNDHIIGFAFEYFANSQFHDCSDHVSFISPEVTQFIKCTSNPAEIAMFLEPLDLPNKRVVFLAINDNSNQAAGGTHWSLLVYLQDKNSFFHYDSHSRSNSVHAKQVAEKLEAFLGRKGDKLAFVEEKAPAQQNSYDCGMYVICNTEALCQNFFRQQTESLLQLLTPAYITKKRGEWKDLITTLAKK
# SENP8 block-2 = blocks the human protease SENP8 | Q96LD8 | purified SENP8, Z-RLRGG-aminoluciferin cleavage, luminescence | inhibition, % at 10 µM | 330,000 compounds, 1.2% hits | AID 2540; in the data active = inhibition above about 50%
# SENP6 block = inhibitors of human SENP6 protease; Q9GZR1; Recombinant SENP6 catalytic domain, aminoluciferin luminescence; inhibition, % at 10 µM; 330,000 compounds, 1.8% hits; AID 2599;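 active = inhibition above about 50% at the single tested dose, limit read from the data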
# SENP7 block = inhibitors of human SENP7 protease; Q9BQF6; recombinant SENP7, Z-RLRGG-aminoluciferin luminescence, 40 min; inhibition, % at 5 µM; 330,000 compounds, 1.5% hits; AID 434973;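 active = inhibition above about 50% at the single test dose, limit read from the data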
# Target sequence (Q9BQF6 706-1050 limits assumed): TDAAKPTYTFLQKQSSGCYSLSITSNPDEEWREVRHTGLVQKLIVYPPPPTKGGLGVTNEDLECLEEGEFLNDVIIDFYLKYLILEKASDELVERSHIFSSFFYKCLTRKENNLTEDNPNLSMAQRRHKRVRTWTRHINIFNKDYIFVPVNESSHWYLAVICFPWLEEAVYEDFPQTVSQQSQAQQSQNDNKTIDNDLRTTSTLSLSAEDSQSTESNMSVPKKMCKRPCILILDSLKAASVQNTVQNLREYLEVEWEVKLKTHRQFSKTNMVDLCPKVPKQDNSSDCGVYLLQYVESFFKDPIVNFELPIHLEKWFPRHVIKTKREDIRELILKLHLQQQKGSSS
# SENP8 conf = confirmation of human SENP8 protease inhibitors; inhibition, % at 12.5 µM; Recombinant SENP8, Z-RLRGG-aminoluciferin luminescence, 60 min; AID 488912; shares compounds with SENP7 block; 6,200 compounds, 40% hits;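 active = mean inhibition across replicates above about 50%, limit read from the data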
# SENP6 confirm = confirmation of human SENP6 protease inhibitors; 6,200 compounds, 58% hits; shares compounds with SENP7 block; inhibition, % at 12.5 µM; recombinant SENP6, Z-RLRGG-aminoluciferin luminescence
# SENP7 conf = confirmation of human SENP7 protease inhibitors; AID 488917; 6,200 compounds, 69% hits; inhibition, % at 12.5 µM; shares compounds with SENP7 block; recombinant SENP7, Z-RLRGG-aminoluciferin luminescence, 40 min
# Casp3 SENP sel = selectivity test for SENP inhibitors: human caspase-3 inhibition; AID 488918; 6,200 compounds, 60% hits; inhibition, % at 12.5 µM; shares compounds with SENP7 block; purified caspase-3, Z-DEVD-aminoluciferin luminescence, 60 min;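 active = mean inhibition above about 50%, limit read from the data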
# SENP luc ctr = luminescence interference (SENP counter-screen) | shares compounds with SENP7 block | Pre-incubated SENP8/Z-RLRGG-aminoluciferin, luciferase luminescence interference | inhibition, % at 12.5 µM | 6,200 compounds, 39% hits | AID 488919;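 active = mean inhibition above about 50% when retested at one dose, limit read from the data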
# Numbers stand for hits; – = inactive; · = no result given.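 The calls were made as follows, unless noted: active = mean inhibition above about 50% in the one-dose retest (limit read from the data); inactive = the rest.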
SMILES,HSP90 inh,SENP8 block-1,SENP8 block-2,SENP6 block,SENP7 block,SENP8 conf,SENP6 confirm,SENP7 conf,Casp3 SENP sel,SENP luc ctr
Cc1ccc(C(=O)c2cc3ccccc3o2)cc1C,–,–,69.1,82.0,75.9,–,72.5,53.2,–,–
Nc1ccccc1C#Cc1ccccc1,–,–,57,67,66,–,76,91,59,63
CC1COCC(C)N1C1=C(Cl)C(=O)c2ccccc2C1=O (stereo not given),·,–,·,·,·,·,·,·,·,·
O=S1(=O)N=C(Nc2nc3c(s2)CCCC3)c2ccccc21,–,–,77,86,76,83,78,94,86,52
O=C(Nc1ccccc1C(=O)O)c1ccc(NC(=O)C2CC2)cc1,–,–,61,67,–,76,75,94,88,83
N#C/C(=N\Nc1cccc([N+](=O)[O-])c1)C(=O)c1ccc(Br)cc1,–,–,60,72,–,–,66,–,–,59
O=C(Nc1ccc2oc(-c3ccccc3)nc2c1)C1CCCO1 (stereo not given),–,–,–,–,–,·,·,·,·,·
CC(C)(C)OC(=O)N1CCC[C@H]1C(=O)N/N=C/c1ccc2nccnc2c1,–,–,–,–,–,·,·,·,·,·
O=C(CSc1nnc(-c2ccccc2F)o1)NC1CC1,·,–,–,–,–,·,·,·,·,·
O=C(Nc1ccc2c(c1)OCCO2)C1CC1c1ccccc1 (stereo not given),–,–,–,–,–,·,·,·,·,·
O=C(COc1cccc2ccccc12)N/N=C/C=C/c1ccccc1,–,–,–,–,–,·,·,·,·,·
Cc1c(Cl)cccc1-c1ccc(/C=N/n2cnnc2)o1,–,–,–,–,–,·,·,·,·,·
CCOc1ccc(NC(=O)c2nsc(Cl)c2Cl)cc1,–,–,–,–,–,·,·,·,·,·
COC(=O)Cc1[nH]n(-c2nc3ccccc3s2)c(=O)c1C(C)=Nc1ccc(C)cc1,–,–,–,–,–,·,·,·,·,·
Cc1ccc(C(NC(N)=O)c2ccccc2)cc1 (stereo not given),–,–,–,–,54,–,–,–,–,–
S=C(Nc1ccc(Cl)cc1)c1nc2ccccc2s1,–,–,–,–,57,–,–,–,–,–
COc1cccc(C(=O)O/N=C(\N)c2ccncc2)c1OC,–,–,–,–,–,·,·,·,·,·
O=c1ccn([C@@H]2O[C@H](CNCc3c(OCc4ccccc4F)ccc4ccccc34)[C@@H](O)[C@H]2O)c(=O)[nH]1,·,–,·,·,·,·,·,·,·,·
CC(Sc1ccc2ccccc2n1)C(=O)O (stereo not given),–,–,–,–,–,·,·,·,·,·
COc1cccc(NC(=O)c2ccc3nsnc3c2)c1,–,–,–,63,60,58,56,85,80,71
Nc1nc2c(s1)COc1ccccc1-2,–,–,–,–,–,·,·,·,·,·
COc1ccc(C(CC(=O)c2ccccc2)CC(=O)c2ccccc2)cc1,–,–,–,–,–,·,·,·,·,·
NC(N)=NC(N)=Nc1cccc2ccccc12,–,–,–,60.6,66.5,–,–,–,–,–
CCc1noc(C)c1C(=O)Nc1nc2c(F)cc(F)cc2s1,·,–,83,90,73,52,86,98,87,51
N/C(=N\OC(=O)Cc1ccccc1)c1ccccn1,–,–,–,–,–,·,·,·,·,·
SMILES,HSP90 inh,SENP8 block-1,SENP8 block-2,SENP6 block,SENP7 block,SENP8 conf,SENP6 confirm,SENP7 conf,Casp3 SENP sel,SENP luc ctr
COC(=O)c1cc(NC(=O)COC(=O)CCc2c[nH]c3ccccc23)cc(C(=O)OC)c1,·,–,–,–,–,·,·,·,·,·
Fc1cccc2sc(Nc3nc4cc5c(cc4s3)OCO5)nc12,–,–,–,–,53,–,–,–,–,–
COc1ccc(O)c(C(=O)/C=C/c2cc3ccccc3o2)c1,–,–,–,–,–,·,·,·,·,·
Cc1ccc(N(CC(=O)N/N=C/c2ccc(OC3CSC3)cc2)S(=O)(=O)c2ccccc2)cc1,–,–,–,–,–,·,·,·,·,·
Cc1oc2ccc(OCc3ccc(F)cc3)cc2c1C(=O)O,–,–,–,55,–,–,–,73,62,61
Cc1ccc(C(=O)CSc2ccccn2)cc1,–,–,51,69,51,–,–,–,76,68
COc1ccc(C(=O)c2cc3cccc(OC)c3o2)cc1,–,–,82.2,83.7,82.7,88.2,86.3,97.0,76.5,66.4
NC(=S)n1[nH]c(-c2ccc([N+](=O)[O-])cc2)c(N=Nc2cccc([N+](=O)[O-])c2)c1=O,–,–,·,·,·,·,·,·,·,·
Oc1ccccc1-c1cc(-c2ccccc2Cl)[nH]n1,–,–,95.5,93.5,94.6,98.0,98.8,102.3,85.0,94.6
C(=C\c1nc(-c2ccccc2)no1)/c1ccccc1,–,–,75,84,85,75,82,94,65,59
Cc1ccc(C(=O)N/N=C/c2ccc(-c3ccccc3[N+](=O)[O-])o2)cn1,–,–,–,65.0,–,–,–,–,–,–
S=C(Nc1ccc2nsnc2c1)N1CCCC1,–,–,57.0,82.6,53.9,–,–,–,69.9,66.7
C[C@]12CCC(=O)C=C1[C@H](O)C[C@@H]1[C@@H]2[C@@H](O)C[C@@]2(C)[C@H]1CC[C@]2(O)C(=O)CO,–,–,–,–,–,·,·,·,·,·
COc1ccc(OC)c(-c2cc(C(=O)N/N=C(\C)c3cccnc3)c3ccccc3n2)c1,–,–,–,–,–,·,·,·,·,·
Cc1cccc2cc(/C=N/Nc3ccc(C(=O)O)cc3)c(Cl)nc12,–,–,77,83,–,88,90,89,72,–
O=C(NC(=S)Nc1ccc(S(=O)(=O)Nc2nccs2)cc1)c1ccccc1,–,–,–,64,–,60,59,80,61,61
O=c1[nH]c(-c2ccccn2)cc2ccccc12,–,–,–,–,–,·,·,·,·,·
O=C1CC(N2CCN(Cc3ccc4c(c3)OCO4)CC2)C(=O)N1c1ccccc1 (stereo not given),–,–,–,–,62.5,–,–,–,–,–
COc1cccc(NC(=O)C(=S)NC2CCCCC2)c1,–,–,–,–,52,59,65,84,–,–
Cc1nn2cc(-c3cccc(Cl)c3)cnc2c1Br,–,–,–,–,81,–,–,–,–,–
COc1ccc(C(=O)N/N=C/c2sc3ccccc3c2O)cc1,–,–,·,·,·,·,·,·,·,·
N#CC(NC(=O)OCc1ccccc1)c1ccccc1 (stereo not given),·,–,–,–,–,·,·,·,·,·
O=C(c1cc2ccccc2o1)c1cccs1,–,–,50.5,–,71.7,–,74.8,93.2,68.3,57.7
CCN(CC)C(=O)COc1ccc(-c2ccccc2)cc1,–,–,–,70,60,55,55,82,73,66
Nc1nc(N)nc(-c2ccc(Cl)c(Cl)c2)n1,·,–,–,56,59,–,–,78,–,62

# Bioassay records as filed in PubChem BioAssay.
